Rows were chosen to be rich in hits. Some 9% of all compounds tested hit in one or more screens of this group.
HttQ103 aggreg = inhibitors of mutant huntingtin aggregate formation in PC12 cells. Potency, µM (titrated, usually from 46.1 µM), usual class: inhibitors. PC12 HttQ103-GFP aggregates, Acumen cytometry, 40 h. 1.1% of 220,000 active; also: nearly all actives have a fitted effect of over 60% in size
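PC12 cells stably carrying ecdysone-inducible HTT exon 1 Q103–GFP were induced with tebufenozide (100 nM final) and treated with library compounds in titration. GFP aggregates in lysates were counted by laser scanning cytometry.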
Luc counter = Kinase-Glo luciferase inhibition (counter-screen) | Kinase-Glo luciferase, ATP luminescence, 8 min | Potency, µM (top dose mostly 38.3 µM), most hits filed as inhibitors | 0.28% of 200,000 active; also: nearly all actives have a fitted effect of over 60% in size
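Substrate mix (final 50 mM imidazole pH 7.2, 50 mM KCl, 7 mM MgCl2, 10 uM ATP, 0.01% Tween 20, 0.05% BSA) plus pin-tool compound, then Kinase-Glo detection mix; 8 min ambient, luminescence read.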
Lamin A splicing = changes lamin A minigene splicing in HeLa cells; HeLa LMNA splicing GFP/RFP minigene ratio, 48 h; Potency, µM (titrated, usually from 46.1 µM), hits mostly inhibitors; 0.01% of 200,000 active; active = well fitted inhibition curve with a large enough effect in the signal ratio, with a control signal flat, not every such curve was filed as active; inconclusive = small, poorly fitted or top-dose-only effect, or effect the other way, or a change in a side signal; the % refers to the signal ratio
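Read-out is the ratio of GFP to DsRed2 object intensity, acquired by 488 nm laser-scanning cytometry on HeLa lamin A-EGFP minigene reporter cells. Compound incubation 48 hrs at 37 °C in Opti-MEM with 2% FBS; DMSO 0.5% final.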
ALDH1A1 inh = inhibitors of human aldehyde dehydrogenase 1A1; Purified ALDH1A1, NADH fluorescence, propionaldehyde substrate; Potency, µM (titrated, usually from 75.3 µM), actives largely listed as inhibitors; 7.3% of 220,000 active; AID 1030; active = well fitted inhibition curve with a large enough effect, not every such curve was filed as active; inconclusive = small, poorly fitted or top-dose-only effect, or another doubt; inactive = no such curve, though single readings can be large or run the other way
HTT cytoprotect = cytoprotection in Huntington HTT-Q103 PC12 cell model; PC12 HTT-Q103 induced, cytoprotection, ATP luminescence, 40 h; Potency, µM (series often up to 56.4 µM), usual class: activators; 0.14% of 230,000 active; AID 1471; also: nearly all actives have a fitted effect of over 45% in size
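PC12 cells with ecdysone-inducible HTT exon 1 Q103-GFP, induced with 100 nM tebufenozide and co-treated with library compounds in a dose series (1536-well, 1500 cells/well). Cytoprotection read as ATP content by ATPlite luminescence.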
HPGD inh = inhibitors of human 15-hydroxyprostaglandin dehydrogenase (HPGD); AID 894; 4.3% of 150,000 active; Potency, µM, most hits filed as inhibitors; purified HPGD, NADH fluorescence kinetic, PGE2 substrate; active = well fitted inhibition curve with a large enough effect, not every such curve was filed as active; inconclusive = small, poorly fitted or top-dose-only effect, or another doubt; inactive = no such curve, though single readings can be large or run the other way
Target sequence (P15428 whole entry, looked up): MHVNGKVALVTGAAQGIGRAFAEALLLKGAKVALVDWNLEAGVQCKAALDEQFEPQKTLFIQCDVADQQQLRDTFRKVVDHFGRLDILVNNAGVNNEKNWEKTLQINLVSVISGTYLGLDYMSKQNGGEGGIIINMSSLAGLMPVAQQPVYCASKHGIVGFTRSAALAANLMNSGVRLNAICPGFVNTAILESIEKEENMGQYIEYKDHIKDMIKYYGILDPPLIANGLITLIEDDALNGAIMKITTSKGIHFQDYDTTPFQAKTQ
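NADH formation kinetics: reaction with 30 uM PGE2 and 1 mM NAD+ (final), 20 nM enzyme, Tris-HCl pH 8 with Tween 20, after 15 min compound preincubation at room temperature. Fluorescence change, last versus first of five reads.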
Hits are given with their value; i = inactive; ? = inconclusive; nt = not tested or not shown; [ ] = dose if it differs, or a comment. Unless noted, calls follow the shape of the dose curve; as a rule, active = well fitted curve in the direction sought with a large enough effect; inconclusive = small, poorly fitted or top-dose-only effect, or another doubt; inactive = no such curve, though single readings can be large; an effect the other way counts as inactive or inconclusive.

SMILES	HttQ103 aggreg	Luc counter	Lamin A splicing	ALDH1A1 inh	HTT cytoprotect	HPGD inh
Cc1ccsc1S(=O)(=O)N1CCC(CO)(CC2CCCCO2)CC1 (configuration not stated)	i[9.22 µM]	i	i	i	i[10 µM]	nt
O=C(O)c1ccc(Cl)c(S(=O)(=O)Nc2ccc3[nH]c(=O)[nH]c3c2)c1	i[9.22 µM]	nt	i	i	i[10 µM]	nt
COc1cccc(/C=N/n2c(-c3cc(C)[nH]n3)n[nH]c2=S)c1	i[9.22 µM]	nt	nt	nt	i[10 µM]	nt
CC1(C)CC(=O)C2=C(C1)Nc1ccccc1NC2c1cccs1 (configuration not stated)	i[9.22 µM]	i	i	i	i[10 µM]	nt
Cc1ccc(S(=O)(=O)N2CCCC2C(=O)O)cc1 (configuration not stated)	i	i	i	i	i	i
CCc1ccc2[nH]c(=O)c(C(c3nnnn3CC3CCCO3)N3CCCc4ccccc43)cc2c1 (configuration not stated)	i	i	i	7.9µM	i	i
CCOC(=O)c1ccc(NC(=O)NC2CC3CCC(C2)N3Cc2nnnn2Cc2ccco2)cc1 (configuration not stated)	i	i	i	13µM	i	i
CC1C/C(=C/c2ccco2)C(=O)/C(=C/c2ccco2)C1 (configuration not stated)	?	i	?	14.1µM	nt	i
COc1cc(NS(=O)(=O)c2cc(Br)cc3c2N(C(C)=O)C(C)C3)cc(OC)c1 (configuration not stated)	nt	nt	i	nt	nt	nt
COc1cc(SC)ccc1C(=O)N1CCCCCC1	i	i	?	i	i[10 µM]	3.2µM
COC(=O)c1cc(C(=O)Nc2ccc(S(=O)(=O)NC(C)(C)C)cc2)cc([N+](=O)[O-])c1	i	i	i	14µM	i[10 µM]	18µM
NC(N)=NNC(=O)C(=O)O	nt	i[7.66 µM]	nt	i[13.5 µM]	i[10 µM]	i
CCN(CC)S(=O)(=O)c1ccc(O)c(NS(=O)(=O)c2ccccc2F)c1	i	i	?	12.6µM	i[10 µM]	25.1µM
O=C(CN1CCN(C(=O)c2ccco2)CC1)Nc1ccccc1-c1ccccc1	i	i	i	6.3µM	i	i
CN(C#N)c1nc(Cl)nc(Nc2cccc(Cl)c2)n1	i	i	i	3.98µM	i[10 µM]	i
COC(=O)[C@@]1(Cc2ccc(OC)cc2)[C@H]2c3cc(C(=O)N(C)C)n(Cc4ccc(C)o4)c3C[C@H]2CN1C(=O)c1ccccc1	nt	i	nt	?	i	25µM
COCCOC(=O)C1=C(C)NC(C)=C(C(=O)OC(C)C)[C@H]1c1cccc([N+](=O)[O-])c1	nt	i	?	i	i	i
Clc1cccc(OCCCN2CCCC2)c1Cl	i	i	i	?	nt	i
Cc1cccc(CN2CCNC2=O)c1	i	i	i	i	i	i
COc1cc(CNn2c(C)n[nH]c2=S)cc(Cl)c1OCc1ccccc1	i	i	?	28µM	i	16µM
CCOc1ccc(NC(=S)NNC(=O)c2cc(Br)ccc2Cl)cc1	?	i	nt	13µM	nt	nt
CCN(CC)C(=O)C(C)N(C#N)c1nc(NC(C)C)nc(NC(C)C)n1 (configuration not stated)	i	i	i	i	i	i
COc1cccc(C(c2sc3nc(C)nn3c2O)N2CCc3ccccc3C2)c1 (configuration not stated)	i	i	i	?	i[10 µM]	11.2µM
CN(C(=O)C1CCOC1)c1nnc(C2CCOC2)s1 (configuration not stated)	i	i	i	i	i[10 µM]	i
CCCc1[nH]nc2c1C(c1ccccc1OCC)C(C#N)=C(N)O2 (configuration not stated)	i	i	i	i	i[10 µM]	i
SMILES	HttQ103 aggreg	Luc counter	Lamin A splicing	ALDH1A1 inh	HTT cytoprotect	HPGD inh
CC1(C)NC(=O)N(CC(O)COc2cc3ccccc3cc2C(=O)N2CCCCC2)C1=O (configuration not stated)	i	i	i	i	i	i
COc1ccc(OC)c(-n2c(C)cc(C=O)c2C)c1	i[9.22 µM]	i	i	5.6µM	i	nt
COc1ccccc1-c1cc(C(F)(F)F)nc(S(=O)(=O)CCCC(=O)O)n1	i	i	?	i	i	?
O=C(NCCSCc1c(F)cccc1Cl)c1ccco1	i	i	i	15.8µM	i	5.01µM
Cc1cc2nc(-c3ccc(SCC(=O)N4CCOCC4)nc3)[nH]c2cc1C	i	?	i	?	i	?
CCCn1c2c(c(O)c(C(=O)Nc3ncccc3O)c1=O)CCCC2	12.6µM	nt	?	5.62µM	i	nt
CCn1c(C)cc(=S)c2ccccc21	?	i	i	4µM	i	i
O=C(CCCCC(=O)N1CCN(c2ccccc2)CC1)N1CCN(c2ccccc2)CC1	i[9.22 µM]	i	?	i	i	i
COc1ccc(/C=C2\SC(=O)NC2=S)cc1OC	i	i	?	18µM	i[10 µM]	16µM
CCOC(=O)CSc1nc2sc(C)c(C)c2c(=O)[nH]1	i	i	i	i	i	3.5µM
COc1cc(OC)c(NC(=O)c2cccc(F)c2)cc1Cl	i	i	i	i	i[0.074 µM]	i
CCC(=O)n1nc(-c2ccco2)nc1SCc1ccccc1	i	i	i	?	i	13µM
Cc1cc(S(=O)(=O)Nc2nc(CN3CCOCC3)nc3sc4c(c23)CCCC4)ccc1F	i	i	i	14µM	i[10 µM]	i
Clc1ccc(-c2nc3ccncc3[nH]2)cc1	i	?	i	11.2µM	i[10 µM]	?
O=C(NCc1ccco1)C1CCCN(S(=O)(=O)c2ccc(Br)cc2)C1 (configuration not stated)	i[9.22 µM]	i	i	?	i[10 µM]	nt
COc1ccc(N2CCN(C(=O)c3ccc4c(=O)n(CC5CCCO5)c(=O)[nH]c4c3)CC2)cc1 (configuration not stated)	i	i	i	?	i	i
CCCOC(=O)Cc1n[nH]c(=O)[nH]c1=O	i	i	i	i	i[10 µM]	i
CCOC(=O)c1ccc(N/C=C/C(=O)c2ccc(OC)c(OC)c2)cc1	i	i	i	i	i	i
CCOc1ccc(NC(=O)c2cc(SC)ccc2Cl)cc1	i	i	i	i	i[10 µM]	i

High-throughput results as filed in PubChem.
